Experimental data as given in PubChem BioAssay AID1159580 (chemical genetic matrix, 2015).
“And” between values parts separate entries of the source, which are not always exact repeats. Equal values may be shown once. The campaign covered roughly 5,500 compounds. About 2,000 (36%) were called active. About 18% were inconclusive and are not listed. Rule as the data show it: active = normalized growth mostly below about 0.91 (no sharp cut-off); inconclusive = no clear call, values can overlap the other calls; inactive = mostly above about 0.92. The list shows a part of the results.

Experiment: chemical genetic growth profiling, strain panel (AID 1159580);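 also: tested at 20 µM; growth read once vehicle control cultures reached saturation at 30 °C; 1 = growth at the plate median or of vehicle wells; lower values mean less growth of the strain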
Conditions: S. cerevisiae deletion strains, growth OD

Measured: normalized growth

CC(CN1c2ccccc2Sc2ccccc21)N(C)C (configuration not stated)
active: locus YAL021C, strain ccr4, active compounds read low 0.902 | locus YAL026C, strain drs2, active compounds read low 0.721 | locus YDR101C, strain arx1, active compounds read low 0.914 | locus YDR137W, strain rgp1, active compounds read low 1.25 [resistant] | locus YER015W, strain faa2, active compounds read low 0.901 | locus YER155C, strain BEM2 (second series), active compounds read low 0.816 | locus YFR010W, strain ubp6, active compounds read low 0.88 | locus YGL240W, strain doc1, active compounds read low 0.864 | locus YJL166W, strain qcr8, active compounds read low 0.896
inactive: locus YAL030W, strain snc1, active compounds read low 0.973 | locus YAL040C, strain CLN3, active compounds read low 0.985 | locus YBL061C, strain skt5, active compounds read low 0.924 | locus YBR009C, strain hhf1, active compounds read low 0.954 | locus YBR021W, strain FUR4, active compounds read low 0.938 | locus YBR023C, strain chs3, active compounds read low 0.927 | locus YBR171W, strain sec66, active compounds read low 0.988 | locus YBR229C, strain ROT2, active compounds read low 0.95 | locus YBR231C, strain swc5, active compounds read low 0.95 | locus YBR279W, strain paf1, active compounds read low 0.966 | locus YCL011C, strain gbp2, active compounds read low 0.981 | locus YCL016C, strain dcc1, active compounds read low 0.975 | locus YCL061C, strain MRC1 (second series), active compounds read low 0.998 | locus YCL069W, strain vba3, active compounds read low 0.938 | locus YCR088W, strain abp1, active compounds read low 0.988 | locus YDL005C, strain med2, active compounds read low 1 | locus YDL035C, strain GPR1, active compounds read low 0.966 | locus YDL040C, strain nat1, active compounds read low 0.982 | locus YDL074C, strain BRE1, active compounds read low 0.906 | locus YDL101C, strain DUN1, active compounds read low 0.944 | locus YDL134C, strain PPH21, active compounds read low 0.979 | locus YDL185W, strain tfp1, active compounds read low 0.978 | locus YDL192W, strain arf1, active compounds read low 0.982 | locus YDR001C, strain nth1, active compounds read low 0.983 | locus YDR069C, strain doa4, active compounds read low 0.946 | locus YDR150W, strain NUM1, active compounds read low 0.99 | locus YDR159W, strain sac3, active compounds read low 0.968 | locus YDR162C, strain NBP2, active compounds read low 0.982 | locus YDR195W, strain ref2 1.14 | locus YDR297W, strain sur2, active compounds read low 0.937 | locus YDR318W, strain mcm21, active compounds read low 0.95 | locus YDR334W, strain swr1, active compounds read low 0.985 | locus YDR335W, strain msn5, active compounds read low 0.94 | locus YDR363W, strain ESC2, active compounds read low 0.993 | locus YDR388W, active compounds read low 0.977 | locus YDR392W, strain spt3, active compounds read low 1.07 | locus YDR502C, strain sam2, active compounds read low 0.948 | locus YEL003W, strain gim4, active compounds read low 0.926 | locus YEL037C, strain rad23, active compounds read low 0.972 | locus YEL061C, strain CIN8 (second series), active compounds read low 0.975 | locus YEL061C, strain CIN8, active compounds read low 0.977 | locus YER002W, strain NOP16, active compounds read low 0.978 | locus YER016W, strain bim1, active compounds read low 0.988 | locus YER110C, active compounds read low 0.971 | locus YER111C, strain swi4, active compounds read low 0.98 | locus YER155C, strain BEM2, active compounds read low 0.987 | locus YER167W, strain BCK2, active compounds read low 0.986 | locus YGL078C, strain dbp3, active compounds read low 0.972 | locus YGL086W, strain mad1, active compounds read low 0.936 | locus YGL167C, strain pmr1, active compounds read low 0.987 | locus YGL173C, strain kem1, active compounds read low 0.926 | locus YGL227W, strain vid30, active compounds read low 0.974 | locus YGL248W, strain PDE1, active compounds read low 0.945 | locus YGL253W, strain hxk2, active compounds read low 0.963 | locus YGR135W, strain pre9, active compounds read low 1 | locus YGR229C, strain SMI1, active compounds read low 0.954 and 0.981 | locus YGR252W, strain gcn5, active compounds read low 0.815 | locus YHR013C, strain ard1, active compounds read low 1.01 | locus YHR027C, strain rpn1, active compounds read low 0.927 | locus YHR030C, strain SLT2, active compounds read low 0.99 and 1.04 | locus YHR079C, strain IRE1 (second series), active compounds read low 0.957 | locus YHR079C, strain IRE1, active compounds read low 1.07 | locus YHR094C, strain hxt1, active compounds read low 0.974 | locus YHR129C, strain ARP1, active compounds read low 0.985 | locus YHR142W, strain chs7, active compounds read low 0.879 | locus YHR200W, strain rpn10, active compounds read low 0.966 | locus YIL066C, strain RNR3, active compounds read low 0.917 | locus YIL073C, strain SPO22, active compounds read low 0.968 | locus YIL125W, strain kgd1, active compounds read low 0.963 | locus YIR030C, strain dcg1, active compounds read low 0.98 | locus YJL092W, strain hpr5, active compounds read low 0.949 | locus YJL095W, strain BCK1 (second series), active compounds read low 0.96 | locus YJL095W, strain BCK1, active compounds read low 0.906 and 1.01 | locus YJL115W, strain asf1, active compounds read low 0.974 | locus YJL129C, strain trk1, active compounds read low 1.02 | locus YJL134W, strain LCB3, active compounds read low 0.984 | locus YJL154C, strain vps35, active compounds read low 0.973 | locus YJL164C, strain tpk1, active compounds read low 0.964 | locus YJL168C, strain set2, active compounds read low 0.983 | locus YJL187C, strain SWE1 (second series), active compounds read low 0.894 | locus YJR043C, strain POL32, active compounds read low 0.968 | locus YJR066W, strain TOR1, active compounds read low 0.972 | locus YJR075W, strain HOC1, active compounds read low 0.981 and 1.01
